Among the data in publication PMC11006913 are binding signal values, retold here.

Targets include PITX2 (Homo sapiens, UniProt Q99697 72-157); SHOX (Homo sapiens, UniProt O15266 103-189, R173C); HESX1 (Homo sapiens, UniProt Q9UBX0 95-180, R109Q); CRX (Homo sapiens, UniProt O43186 26-111, R41L); HOXC10 (Homo sapiens, UniProt Q9NYD6 254-340, K271E); HOXA4 (Homo sapiens, UniProt Q00056 201-287, W262F); PRRX1 (Homo sapiens, UniProt P54821 80-166); ALX3 (Homo sapiens, UniProt O95076 139-225).

Holding throughout (test): PBM; 200 nM protein, PBS
Settings in all cases: dsDNA, one strand shown

Assay [1] concerns the target NKX3-2 (Homo sapiens, UniProt P78367 192-278, P234S).
Assay [2] addresses NKX3-2 (Homo sapiens, UniProt P78367 192-278).
Assay [3] deals with PROP1 (Homo sapiens, UniProt O75360 56-141).
In assay [4] the target is PROP1 (Homo sapiens, UniProt O75360 56-141, R99H).
For assay [5], the target named is PROP1 (Homo sapiens, UniProt O75360 56-141, F88S).
For assay [6], the target named is HOXD13 (Homo sapiens, UniProt P35453 263-343).
A further assay deals with T1, PAX4 (Homo sapiens, UniProt O43316 9-242, F177Y).
T1 sequence: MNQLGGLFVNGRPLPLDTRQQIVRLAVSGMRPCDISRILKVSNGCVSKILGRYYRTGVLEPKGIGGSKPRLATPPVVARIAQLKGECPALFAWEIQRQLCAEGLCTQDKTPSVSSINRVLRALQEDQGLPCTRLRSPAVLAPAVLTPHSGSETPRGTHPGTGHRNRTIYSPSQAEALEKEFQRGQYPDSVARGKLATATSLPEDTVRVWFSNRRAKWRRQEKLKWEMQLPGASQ

Assay [7] concerns the target VAX1 (Homo sapiens, UniProt Q5SQQ9 86-172).
The target in assay [8] is VAX1 (Homo sapiens, UniProt Q5SQQ9 86-172, T142I).
The target of assay [9] is VAX1 (Homo sapiens, UniProt Q5SQQ9 86-172, K157R).
Another assay addresses T2, NKX2-6 (Homo sapiens, UniProt A6NCS4 118-204, F151L).
T2 sequence: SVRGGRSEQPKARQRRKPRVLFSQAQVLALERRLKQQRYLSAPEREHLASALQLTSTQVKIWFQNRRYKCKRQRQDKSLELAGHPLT

In a further assay the target is T3, SIX6 (Homo sapiens, UniProt O95475 114-200, L167V).
T3 sequence: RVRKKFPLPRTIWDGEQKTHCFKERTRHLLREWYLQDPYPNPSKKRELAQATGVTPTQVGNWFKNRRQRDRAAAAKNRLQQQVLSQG

Assay [10] has as its target HOXD13 (Homo sapiens, UniProt P35453 263-343, T313A).
In the next assay the target is T4, NKX2-4 (Homo sapiens, UniProt Q9H2Z4 175-261, R246Q).
T4 sequence: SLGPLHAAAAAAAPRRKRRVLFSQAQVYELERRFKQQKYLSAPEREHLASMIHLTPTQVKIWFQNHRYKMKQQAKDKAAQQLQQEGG

PROP1 (Homo sapiens, UniProt O75360 56-141, F88S), sequence (O75360 56-141 F88S): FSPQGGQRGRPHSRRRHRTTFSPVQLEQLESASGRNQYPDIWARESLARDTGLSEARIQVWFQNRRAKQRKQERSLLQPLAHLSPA
ALX3, sequence (O95076 139-225): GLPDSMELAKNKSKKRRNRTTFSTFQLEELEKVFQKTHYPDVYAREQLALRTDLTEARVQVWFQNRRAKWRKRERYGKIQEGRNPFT
PROP1 (Homo sapiens, UniProt O75360 56-141, R99H), sequence (O75360 56-141 R99H): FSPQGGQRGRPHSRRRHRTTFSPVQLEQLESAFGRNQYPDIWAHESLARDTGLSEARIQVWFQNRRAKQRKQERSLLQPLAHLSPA
PROP1 (Homo sapiens, UniProt O75360 56-141), sequence (O75360 56-141): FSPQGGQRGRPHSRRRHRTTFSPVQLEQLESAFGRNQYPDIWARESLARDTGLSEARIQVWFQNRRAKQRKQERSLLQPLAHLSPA
HOXD13 (Homo sapiens, UniProt P35453 263-343), sequence (P35453 263-343): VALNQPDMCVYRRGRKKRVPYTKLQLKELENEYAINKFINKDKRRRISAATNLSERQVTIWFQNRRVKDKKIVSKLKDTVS
HOXC10, sequence (Q9NYD6 254-340 K271E): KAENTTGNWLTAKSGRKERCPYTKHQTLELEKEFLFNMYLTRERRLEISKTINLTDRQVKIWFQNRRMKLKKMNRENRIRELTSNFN
VAX1 (Homo sapiens, UniProt Q5SQQ9 86-172, K157R), sequence (Q5SQQ9 86-172 K157R): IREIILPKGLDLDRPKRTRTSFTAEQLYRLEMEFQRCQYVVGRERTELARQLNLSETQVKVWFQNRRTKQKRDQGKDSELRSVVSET
CRX, sequence (O43186 26-111 R41L): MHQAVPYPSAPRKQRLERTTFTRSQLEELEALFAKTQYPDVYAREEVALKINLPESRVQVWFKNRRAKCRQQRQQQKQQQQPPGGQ
VAX1 (Homo sapiens, UniProt Q5SQQ9 86-172, T142I), sequence (Q5SQQ9 86-172 T142I): as the sequence (Q5SQQ9 86-172 K157R) above, with T57I, R72K counted along it
VAX1 (Homo sapiens, UniProt Q5SQQ9 86-172), sequence (Q5SQQ9 86-172): as the sequence (Q5SQQ9 86-172 K157R) above, with R72K counted along it
NKX3-2 (Homo sapiens, UniProt P78367 192-278, P234S), sequence (P78367 192-278 P234S): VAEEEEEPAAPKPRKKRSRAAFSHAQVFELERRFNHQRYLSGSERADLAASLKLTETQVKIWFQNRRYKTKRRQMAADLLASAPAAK
NKX3-2 (Homo sapiens, UniProt P78367 192-278), sequence (P78367 192-278): as the sequence (P78367 192-278 P234S) above, with S43P counted along it
SHOX, sequence (O15266 103-189 R173C): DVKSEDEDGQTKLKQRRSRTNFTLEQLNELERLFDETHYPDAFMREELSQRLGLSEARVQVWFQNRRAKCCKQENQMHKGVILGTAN
HOXA4, sequence (Q00056 201-287 W262F): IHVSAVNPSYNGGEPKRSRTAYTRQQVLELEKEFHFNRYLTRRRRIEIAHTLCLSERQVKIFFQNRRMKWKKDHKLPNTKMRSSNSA
PRRX1, sequence (P54821 80-166): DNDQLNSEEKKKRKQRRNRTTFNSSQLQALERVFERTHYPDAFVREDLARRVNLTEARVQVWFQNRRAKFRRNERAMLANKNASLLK
HESX1, sequence (Q9UBX0 95-180 R109Q): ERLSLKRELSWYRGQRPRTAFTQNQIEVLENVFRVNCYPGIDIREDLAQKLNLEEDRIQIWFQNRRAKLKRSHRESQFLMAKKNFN
HOXD13 (Homo sapiens, UniProt P35453 263-343, T313A), sequence (P35453 263-343 T313A): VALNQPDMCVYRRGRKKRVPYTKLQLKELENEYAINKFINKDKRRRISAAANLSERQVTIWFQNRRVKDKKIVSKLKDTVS

CTATCGCC: in the assay with PITX2, the binding signal was 8.13 upbm affinity estimate (log intensity, higher = more binding, comparable within an allelic series).

Turning to ACGGTGCC, the binding signal was 7.94 upbm affinity estimate (log intensity, higher = more binding, comparable within an allelic series) with PITX2; 10.5 upbm affinity estimate (log intensity, higher = more binding, comparable within an allelic series) with NKX3-2 [1]; 10.5 upbm affinity estimate (log intensity, higher = more binding, comparable within an allelic series) with NKX3-2 [2].

Take AATTAGGT: the binding signal is 9.2 upbm affinity estimate (log intensity, higher = more binding, comparable within an allelic series) in the assay with SHOX; 11 upbm affinity estimate (log intensity, higher = more binding, comparable within an allelic series) with PROP1 [3]; 8.66 upbm affinity estimate (log intensity, higher = more binding, comparable within an allelic series) in the assay with HESX1; 10.6 upbm affinity estimate (log intensity, higher = more binding, comparable within an allelic series) with PROP1 [4]; 7.74 upbm affinity estimate (log intensity, higher = more binding, comparable within an allelic series) in the assay with PROP1 [5].

As to AGGAGGCC, the binding signal in the assay with PITX2 was 8.05 upbm affinity estimate (log intensity, higher = more binding, comparable within an allelic series); in the assay with PROP1 [3], 6.87 upbm affinity estimate (log intensity, higher = more binding, comparable within an allelic series); with PROP1 [4] it was 6.81 upbm affinity estimate (log intensity, higher = more binding, comparable within an allelic series); with PROP1 [5], 6.57 upbm affinity estimate (log intensity, higher = more binding, comparable within an allelic series).

ACACAATA: the binding signal with HOXD13 [6] is 10.6 upbm affinity estimate (log intensity, higher = more binding, comparable within an allelic series).

With AGAGTTAA, the binding signal with HOXD13 [6] is 10.7 upbm affinity estimate (log intensity, higher = more binding, comparable within an allelic series).

For the sequence TAACTAAA, the binding signal in the assay with HOXD13 [6] was 10.7 upbm affinity estimate (log intensity, higher = more binding, comparable within an allelic series).

On to TATATCAA, for which, in the assay with HOXD13 [6], the binding signal was 10.8 upbm affinity estimate (log intensity, higher = more binding, comparable within an allelic series).

Consider GCGCTTAA, for which, in the assay with PITX2, the binding signal was 11.1 upbm affinity estimate (log intensity, higher = more binding, comparable within an allelic series).

Turning to AATTATGG, the binding signal in the assay with SHOX was 9.26 upbm affinity estimate (log intensity, higher = more binding, comparable within an allelic series).

As to AGACTATA, the binding signal in the assay with HOXD13 [6] was 10.7 upbm affinity estimate (log intensity, higher = more binding, comparable within an allelic series).

As to GACGTTTA, in the assay with HOXD13 [6], the binding signal is 10.7 upbm affinity estimate (log intensity, higher = more binding, comparable within an allelic series).

As to AAGTTGTA, in the assay with HOXD13 [6], the binding signal is 10.7 upbm affinity estimate (log intensity, higher = more binding, comparable within an allelic series).

For AGATTTAT, the binding signal with PITX2 is 11 upbm affinity estimate (log intensity, higher = more binding, comparable within an allelic series).

Take AGATCAAC: in the assay with PITX2, the binding signal is 10.1 upbm affinity estimate (log intensity, higher = more binding, comparable within an allelic series).

As to ATCATTCA, the binding signal with HOXD13 [6] was 10.6 upbm affinity estimate (log intensity, higher = more binding, comparable within an allelic series).

For CTAAGCCC, the binding signal is 12.3 upbm affinity estimate (log intensity, higher = more binding, comparable within an allelic series) with PITX2 and 11.5 upbm affinity estimate (log intensity, higher = more binding, comparable within an allelic series) with CRX.

TATATGCA: in the assay with HOXD13 [6], the binding signal is 10.8 upbm affinity estimate (log intensity, higher = more binding, comparable within an allelic series).

AAGCTAGG: the binding signal with PITX2 was 9.89 upbm affinity estimate (log intensity, higher = more binding, comparable within an allelic series); with NKX3-2 [1], 10.4 upbm affinity estimate (log intensity, higher = more binding, comparable within an allelic series); in the assay with NKX3-2 [2] it was 10.4 upbm affinity estimate (log intensity, higher = more binding, comparable within an allelic series).

Turning to AGTTTTAT, the binding signal with HOXC10 was 11.3 upbm affinity estimate (log intensity, higher = more binding, comparable within an allelic series).

Take GTAGTAAA: the binding signal with HOXC10 was 11.1 upbm affinity estimate (log intensity, higher = more binding, comparable within an allelic series).

Turning to CTAATATA, the binding signal with PAX4 is 10.9 upbm affinity estimate (log intensity, higher = more binding, comparable within an allelic series).

As for ATAATTCA, the binding signal in the assay with PAX4 was 11.1 upbm affinity estimate (log intensity, higher = more binding, comparable within an allelic series).

On to TAATAGCA, for which the binding signal with PROP1 [3] is 9.06 upbm affinity estimate (log intensity, higher = more binding, comparable within an allelic series); with PROP1 [5] it was 7.3 upbm affinity estimate (log intensity, higher = more binding, comparable within an allelic series).

As to ATATAATC, the binding signal was 10.1 upbm affinity estimate (log intensity, higher = more binding, comparable within an allelic series) with VAX1 [7]; 10.1 upbm affinity estimate (log intensity, higher = more binding, comparable within an allelic series) with VAX1 [8]; 12.3 upbm affinity estimate (log intensity, higher = more binding, comparable within an allelic series) with CRX; 9.94 upbm affinity estimate (log intensity, higher = more binding, comparable within an allelic series) with VAX1 [9].

On to AAGTTATT, for which the binding signal was 10.1 upbm affinity estimate (log intensity, higher = more binding, comparable within an allelic series) in the assay with VAX1 [7]; 9.9 upbm affinity estimate (log intensity, higher = more binding, comparable within an allelic series) with VAX1 [8]; 9.7 upbm affinity estimate (log intensity, higher = more binding, comparable within an allelic series) with VAX1 [9].

AAGTGTTA: the binding signal with NKX2-6 was 10.7 upbm affinity estimate (log intensity, higher = more binding, comparable within an allelic series).

For the sequence ATCATGTC, the binding signal with HOXA4 was 10.3 upbm affinity estimate (log intensity, higher = more binding, comparable within an allelic series).

In the case of ATTTTAAC, the binding signal with PRRX1 is 11.9 upbm affinity estimate (log intensity, higher = more binding, comparable within an allelic series).

For AGATATCT, the binding signal in the assay with SIX6 is 10.8 upbm affinity estimate (log intensity, higher = more binding, comparable within an allelic series).

With ATAACATA, the binding signal in the assay with ALX3 was 9.54 upbm affinity estimate (log intensity, higher = more binding, comparable within an allelic series).

With CTTATAAC, the binding signal with ALX3 was 9.51 upbm affinity estimate (log intensity, higher = more binding, comparable within an allelic series).

For CACATAAA, the binding signal with HOXD13 [10] was 11.6 upbm affinity estimate (log intensity, higher = more binding, comparable within an allelic series).

Take AGACCGTC: the binding signal in the assay with PROP1 [3] is 6.82 upbm affinity estimate (log intensity, higher = more binding, comparable within an allelic series); with PROP1 [4], 6.83 upbm affinity estimate (log intensity, higher = more binding, comparable within an allelic series); in the assay with PROP1 [5], 6.81 upbm affinity estimate (log intensity, higher = more binding, comparable within an allelic series).

Turning to ATCAAGTA, the binding signal with NKX2-4 is 12.9 upbm affinity estimate (log intensity, higher = more binding, comparable within an allelic series).

Consider TCCTTAGA, for which the binding signal with ALX3 is 8.33 upbm affinity estimate (log intensity, higher = more binding, comparable within an allelic series).
